Data: PubChem BioAssay
Active and inactive are the calls of the source.

What was measured:
Albumin (Bos taurus) = Albumin (Bos taurus) (UniProt P02769); test: bovine serum albumin binders on microarray, profiling panel, artefact control for SMM control protein annotation, biochemical, small-molecule microarray, Alexa647 label, 635/667 nm fluorescence (AID 1118); conditions: BSA-A647 binding, fluorescence 635 nm, higher = more signal;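 note: score merges 667 nm emission intensity and signal-to-noise per printed compound spot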
[1] = small-molecule microarray binders of probe aXIP, primary screen, biochemical, NeuroSMM set, 635/667 nm fluorescence (AID 1119); conditions: higher = more signal, called active from +8 up or from −8 down;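 note: probe is the protein aXip251-270 applied at 1 µg/mL to compound-printed slides; binding of probe to printed compounds measured as 667 nm fluorescence plus signal to noise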
[2] = small-molecule binders of probe aNOTCH3, primary screen, biochemical, small-molecule microarray, 635/667 nm fluorescence (AID 1120); conditions: higher = more signal;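 note: probe is a biotin-tagged antibody raised against NOTCH3 rather than NOTCH3 protein; score merges spot fluorescence near 667 nm with spot signal to noise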
[3] = small-molecule binders of probe aNOTCH2, primary screen, biochemical, small-molecule microarray, 635/667 nm fluorescence (AID 1121); conditions: higher = more signal;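 note: score merges feature fluorescence read at 667 nm with its signal to noise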
[4] = target: Carbonic anhydrase 2 (Homo sapiens) (UniProt P00918); test: CAII small-molecule binders, profiling panel, biochemical, small-molecule microarray, Alexa647-labelled CAII (AID 1122); conditions: CAII-A647 binding fluorescence, higher = more signal
[5] = COS7 lysate on small-molecule microarray, probe aHis, 635 nm (AID 1123); conditions: COS7 cell lysate, fluorescence, higher = more signal;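 note: z-score combines 667nm fluorescence intensity with signal-to-noise per printed compound spot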
[6] = compound binding in COS7 lysate, probe aLAP1, primary screen, cell lysate, small-molecule microarray (AID 1124); conditions: probe aLAP1, fluorescence, higher = more signal;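 note: lysate comes from COS7 cells expressing LAP1 and is applied at 0.3 µg/mL; score merges spot fluorescence near 667 nm with signal-to-noise over triplicate slides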
Sam68 (KHDRBS1) = test: Sam68 small-molecule binders, primary screen, biochemical, small-molecule microarray, 635 nm fluorescence (AID 1125); conditions: small-molecule microarray binding, higher = more signal;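 note: score merges 667 nm channel intensity with signal to noise over triplicate slides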
[7] = test system: Chordin-like protein 2 (CHRDL2); test: CHRDL2 small-molecule binders, primary screen, biochemical, small-molecule microarray, 635 nm fluorescence (AID 1126); conditions: small-molecule microarray binding, fluorescence 635 nm; higher = more signal;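 note: printed compound slides probed with Chrdl2 protein at 4 µg/mL for 1 h at 4 C; score merges 667 nm emission intensity with signal to noise over three replicate slides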
[8] = target: Concanavalin-A (Canavalia ensiformis) (UniProt P02866); test: ConA small-molecule binders, primary screen, artefact control for SMM control protein annotation, biochemical, small-molecule microarray, Alexa647 label, 635 nm (AID 1127); conditions: ConA-A647 binding fluorescence, higher = more signal;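 note: z combines 667 nm emission intensity with signal-to-noise across three replicate slides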
Sequence of Concanavalin-A (Canavalia ensiformis) (P02866 whole entry, looked up): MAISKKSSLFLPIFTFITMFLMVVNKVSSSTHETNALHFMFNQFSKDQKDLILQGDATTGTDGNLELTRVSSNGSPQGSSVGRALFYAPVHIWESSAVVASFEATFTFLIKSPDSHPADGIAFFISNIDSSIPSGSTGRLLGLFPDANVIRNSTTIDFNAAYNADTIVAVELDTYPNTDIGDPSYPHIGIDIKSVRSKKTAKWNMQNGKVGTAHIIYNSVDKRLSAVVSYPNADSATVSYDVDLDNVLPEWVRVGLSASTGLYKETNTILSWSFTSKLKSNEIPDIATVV

Sequence of Albumin (Bos taurus) (P02769 whole entry, looked up): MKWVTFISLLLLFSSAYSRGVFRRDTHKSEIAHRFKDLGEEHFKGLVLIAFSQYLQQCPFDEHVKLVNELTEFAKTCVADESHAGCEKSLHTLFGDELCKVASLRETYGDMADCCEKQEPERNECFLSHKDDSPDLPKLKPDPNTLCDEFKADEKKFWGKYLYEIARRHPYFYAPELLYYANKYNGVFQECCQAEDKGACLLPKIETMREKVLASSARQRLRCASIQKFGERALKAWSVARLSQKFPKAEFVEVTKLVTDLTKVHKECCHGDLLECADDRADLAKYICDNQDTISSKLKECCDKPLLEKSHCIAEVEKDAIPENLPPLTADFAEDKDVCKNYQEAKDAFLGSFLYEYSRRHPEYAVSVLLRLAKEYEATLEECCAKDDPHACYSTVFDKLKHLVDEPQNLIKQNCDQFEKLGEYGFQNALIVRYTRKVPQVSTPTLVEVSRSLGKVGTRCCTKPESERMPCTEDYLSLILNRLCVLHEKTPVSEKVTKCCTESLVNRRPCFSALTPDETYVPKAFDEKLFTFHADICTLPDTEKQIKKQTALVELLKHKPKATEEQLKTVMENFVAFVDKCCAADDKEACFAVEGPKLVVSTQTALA

Row | Structure (SMILES) | composite z-score (Albumin (Bos taurus)) | composite Z-score [1] | composite z-score [2] | composite z-score [3] | composite z-score [4] | composite z-score [5] | composite z-score [6] | composite z-score (Sam68 (KHDRBS1)) | composite z-score [7] | composite z-score [8]
1 | C=CCN1Cc2ccccc2C[C@]2(N=C(c3ccc(OCCCO)cc3)O[C@@H]2c2ccccc2)C1=O | 0.025 | 0.862 (inactive) | 0.0276 | 0.101 | 0.605 | 2.42 | 0.75 | 1.3 | 1.14 | 1.18
2 | CCCC[C@@H]1C[C@H]1[C@@H](NC(=O)c1ccco1)c1ccccc1 | 0.277 | -0.264 (inactive) | -0.25 | -0.193 | -0.504 | -0.185 | -0.697 | -0.555 | -1.41 | -0.945
3 | [N-]=[N+]=NCc1ccccc1[C@@H]1OC(c2ccc(OCCCO)cc2)=N[C@]1(Cc1ccccc1N=[N+]=[N-])C(N)=O | 0.825 | 0.0773 (inactive) | 0.473 | 0.299 | 0.715 | 2.8 | 0.202 | 1.3 | -0.124 | 1.12
4 | O=C1C[C@@](C(=O)O)(c2ccc([N+](=O)[O-])cc2)[C@@H](c2ccc(CO)cc2I)N1CC12CC3CC(CC(C3)C1)C2 | 0.776 | 0.235 (inactive) | -0.132 | 0.0808 | 0.64 | 1.63 | 0.945 | 0.993 | -1.42 | 1.09
5 | O=C1OCCC=C[C@H]2OC34C=CCN(c5ccc6ccccc6c5)C(=O)[C@H]3N(CCCCCCO)C(=O)[C@@H]4C12 (stereo not given in full) | -0.768 | 0.938 (inactive) | -0.161 | -0.14 | 0.82 | 0.386 | -0.674 | 0.264 | -0.853 | -1.01
6 | CC(C)N1C(=O)c2ccccc2[C@](C)(C(=O)NCCCN(C)C)[C@@H]1c1ccc(CO)cc1 | 0.222 | -0.264 (inactive) | -0.149 | -0.0903 | 0.526 | 1.45 | 1.01 | -0.283 | -0.85 | -1.41
7 | COc1ccc(C(=O)Nc2cccc(CN3C(=O)[C@@]4(O[C@@H](CC(=O)N5Cc6ccccc6C[C@H]5CO)[C@H]([Si](C)(C)c5ccc(OC)cc5)[C@H]4C)c4ccccc43)c2)cc1 | -1.04 | 0.008 (inactive) | 0.127 | -0.14 | 0.576 | 1.15 | -0.0148 | 1.04 | 1.38 | 1.08
8 | O=C1O[C@H](c2ccccc2)[C@H](c2ccccc2)N2[C@H]1[C@@H](C(=O)Nc1nc3ccccc3s1)[C@]1(C(=O)Nc3ccc(C#CC4=CCCCC4)cc31)[C@H]2c1ccc(OCCO)cc1 | 0.897 | -0.495 (inactive) | 0.225 | -0.0144 | 0.761 | 2.68 | 0.596 | 1.3 | 0.448 | 1.12
9 | C[N+](C)(C)CCCCNC(=O)[C@H]1C[C@H]2C(=O)N3CCC[C@H]3C(=O)N2[C@H]1c1ccc(O)cc1 | -0.926 | -0.388 (inactive) | 0.0793 | -0.0449 | 0.627 | 2.08 | 0.625 | 0.895 | 1.21 | 1.09
10 | C=CCN1Cc2ccccc2C[C@@]2(COC(c3ccc(OCCCO)cc3)=N2)C1=O | -0.476 | 0.0425 (inactive) | 0.0596 | 0.0965 | 0.598 | 2.14 | 0.547 | 0.811 | 1.12 | 0.85
11 | CC(C)(C)OC(=O)CC[C@]1(C(=O)NCC(O)CO)N=C(c2ccc(OCCCO)cc2)O[C@H]1c1ccccc1CN=[N+]=[N-] (stereo not given in full) | 0.906 | 1.27 (inactive) | 0.883 | 0.382 | 0.747 | 2.82 | 1.58 | 1.16 | 0.0916 | 1
12 | C=CCOC(=O)[C@@H]1[C@H]2C(=O)O[C@H](c3ccccc3)[C@H](c3ccccc3)N2[C@H](c2ccc(OCCOC(=O)[C@H]3C[C@H]4C(=O)N[C@@H](Cc5ccccc5)C(=O)N4[C@H]3c3ccc(O)cc3)cc2)[C@@]12C(=O)Nc1ccc(I)cc12 | -0.893 | 1.43 (inactive) | 0.0092 | 0.27 | 0.554 | 0.931 | 1.17 | 1.29 | 1.12 | 1.16
13 | C=C(C(=O)CC[C@@H](OC(=O)c1cccnc1)c1ccc(OCCO)cc1)C(C)C | -0.541 | -0.471 (inactive) | 0.123 | -0.179 | 0.0384 | -0.266 | 0.354 | 0.921 | 0.606 | 0.303
14 | COc1ccc([Si](C)(C)[C@H]2[C@H](CC(=O)N3CCC[C@H]3CO)O[C@@]3(C(=O)N(c4ccccc4)c4ccccc43)[C@@H]2C)cc1 | 0.723 | -0.352 (inactive) | -0.191 | -0.185 | 0.655 | -0.0779 | 0.0352 | -0.126 | 0.515 | 0.493
15 | NC(=O)NCC#Cc1ccc2c(c1)[C@]1(C(=O)N2)[C@H](c2ccc(O)cc2)N2[C@H](c3ccccc3)[C@H](c3ccccc3)OC(=O)[C@H]2[C@@H]1C(=O)N1CCN(c2ncccn2)CC1 | 0.317 | 1.24 (inactive) | 0.191 | -0.0048 | 0.396 | 1.64 | 0.32 | -0.0586 | -0.165 | 0.377
16 | C#C[C@H](O[Si](C#CCCCCCC)(C(C)C)C(C)C)c1ccccc1 | -0.22 | 0.364 (inactive) | -0.22 | -0.155 | 0.342 | 0.43 | -0.281 | 0.524 | -0.0786 | -0.0042
17 | NC(=O)NCC#Cc1ccc2c(c1)[C@]1(C(=O)N2)[C@H](C(=O)NC[C@H](O)c2ccccc2)[C@H]2C(=O)O[C@H](c3ccccc3)[C@H](c3ccccc3)N2[C@@H]1c1ccccc1OCCO | 0.308 | 0.15 (inactive) | -0.0003 | -0.164 | 0.539 | 1.54 | 0.564 | 0.854 | -0.769 | 0.913

Row | Structure (SMILES) | composite z-score (Albumin (Bos taurus)) | composite Z-score [1] | composite z-score [2] | composite z-score [3] | composite z-score [4] | composite z-score [5] | composite z-score [6] | composite z-score (Sam68 (KHDRBS1)) | composite z-score [7] | composite z-score [8]
18 | CO[C@H]1O[C@H](CO)[C@@H](OC(=O)Nc2ccc(C(F)(F)F)cc2)[C@H](OC(=O)Nc2ccccc2)[C@@H]1OC(=O)Nc1ccccc1 | 0.533 | 0.291 (inactive) | 0.217 | 0.0405 | 0.527 | 2.31 | -0.0098 | 1.29 | -0.28 | 1.16
19 | CCCC[C@@H]1C[C@H]1[C@@H](NC(=O)c1ccccc1)c1ccc(-c2ccccc2)cc1 | 0.891 | -0.0708 (inactive) | -0.0647 | -0.128 | 0.498 | 1.17 | -0.146 | 0.893 | -0.995 | 0.147
20 | O=C(NCC(O)CO)[C@@]1(Cc2ccccc2)N=C(c2ccc(OCCCO)cc2)O[C@H]1c1ccccc1 (stereo not given in full) | 0.944 | 0.805 (inactive) | 0.331 | 0.257 | 0.852 | 2.83 | 1.01 | 1.24 | -1.34 | 0.785
21 | C=C(C(=O)CC[C@H](OC(=O)c1cccnc1)c1ccccc1OCCO)C(C)C | -0.609 | -0.507 (inactive) | 0.143 | -0.129 | 0.543 | 1.28 | 0.86 | 0.912 | 1.39 | 0.49
22 | CC[C@@H]1C=C(C(=O)O)[C@H](c2ccc(C(C)C)cc2)N1S(=O)(=O)c1ccc(C)cc1 | 0.987 | 1.1 (inactive) | 0.42 | 0.346 | 0.796 | 2.85 | 1.63 | 1.3 | -0.557 | 1.21
23 | CN1C(=O)C2C=CC(C(O)C3=C[C@H]4C[C@@H](C3)C4(C)C)N(Nc3ccc([N+](=O)[O-])cc3[N+](=O)[O-])C2C1=O (stereo not given in full) | 0.909 | 1.09 (inactive) | 0.289 | 0.186 | 0.722 | 2.38 | 0.805 | 1.12 | 0.51 | 1.16
24 | C#C[C@H]1Oc2ccccc2S(=O)(=O)N2CCC[C@@H]12 | -1.3 | -0.0662 (inactive) | 0.0026 | -0.0548 | -0.156 | -0.117 | 0.0504 | -0.399 | 0.839 | -1.55
25 | O=c1cccc(-c2ccccc2)o1 | 0.66 | 2.27 (inactive) | -0.0933 | -0.0974 | 0.51 | -0.295 | -0.0258 | -1.1 | 0.223 | -0.234
26 | O=C1O[C@@H](c2ccccc2)[C@@H](c2ccccc2)N2[C@@H](c3ccc(O)cc3)[C@]3(C(=O)Nc4ccc(C#CCCO)cc43)[C@@H](C(=O)O)[C@H]12 | 0.323 | 0.674 (inactive) | 1.05 | 0.734 | 0.653 | 2.34 | 0.734 | 0.872 | 0.434 | 1.03
27 | C=CC[C@]1(C(=O)NCCN2CCOCC2)N=C(c2ccc(OCCCO)cc2)O[C@H]1c1ccccc1N=[N+]=[N-] | 0.927 | 0.581 (inactive) | 0.0303 | -0.0359 | 0.691 | 1.55 | 0.811 | 1.24 | 0.663 | 0.563
28 | O=C1C2C=CC(C(O)c3ccc(B(O)O)cc3)N(Nc3ccc([N+](=O)[O-])cc3)C2C(=O)N1c1ccccc1 (stereo not given) | 0.832 | 0.142 (inactive) | 0.172 | -0.0439 | 0.654 | 2.02 | 0.588 | 1.32 | 0.262 | 0.738
29 | O=C1OCC=C[C@H]2OC34C=CCN(c5ccc(Cl)cc5)C(=O)[C@H]3N(CCCO)C(=O)[C@@H]4[C@@H]12 (stereo not given in full) | -1.3 | -0.265 (inactive) | -0.254 | -0.164 | 0.96 | 0.446 | -0.0727 | -0.819 | -1.6 | -0.927
30 | COc1cc(CO)cc(I)c1O[C@H]1C=C(C(=O)NCCO)C[C@@H](N(CCc2cccc(F)c2)C(=O)CCC2CCCC2)[C@@H]1O | -0.526 | 0.687 (inactive) | 0.13 | -0.0596 | 0.117 | 1.29 | 1.88 | 1.3 | 1.32 | 0.444
31 | COCCCNC(=O)[C@@]1(C)c2ccccc2C(=O)N(Cc2ccccc2)[C@H]1c1ccc(CO)cc1 | 0.172 | 0.45 (inactive) | -0.274 | -0.189 | 0.397 | 2.62 | 0.848 | 0.203 | -1.5 | 0.17
32 | COc1ccc([Si](C)(C)[C@@H]2[C@@H](CCO)O[C@]3(C(=O)N(Cc4cccc(N5CCCCC5=O)c4)c4ccccc43)[C@H]2C)cc1 | 0.532 | 0.6 (inactive) | 0.134 | -0.123 | 0.361 | 1.06 | 0.0492 | 1.29 | 0.128 | 0.961
33 | O=C1C2C=CC(C(O)c3ccc(-c4ccccc4)s3)N(Nc3ccccc3F)C2C(=O)N1c1ccccc1 (stereo not given) | 0.822 | 0.446 (inactive) | 0.113 | 0.149 | 0.69 | 2.09 | 0.335 | 1.29 | -0.0798 | 1.12
